Test results published in paper PMC11006913.
Numbering of substitutions follows the chain as printed.

Tests used:
Assay in all cases: PBM; 200 nM protein, PBS
Settings in all cases: dsDNA, one strand shown
[1] = target: T1, SIX6 (Homo sapiens, UniProt O95475 114-200, L167I)
T1 sequence: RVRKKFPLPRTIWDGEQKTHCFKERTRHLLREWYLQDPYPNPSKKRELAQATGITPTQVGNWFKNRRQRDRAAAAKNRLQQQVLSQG

[2] = target: T2, SIX6 (Homo sapiens, UniProt O95475 114-200, L143V)
T2 sequence: T1 sequence with L30V, I54L

[3] = target: T3, SIX6 (Homo sapiens, UniProt O95475 114-200, H141N)
T3 sequence: T1 sequence with H28N, I54L

[4] = target: T4, SIX6 (Homo sapiens, UniProt O95475 114-200, T165P)
T4 sequence: T1 sequence with T52P, I54L

[5] = target: T5, SIX6 (Homo sapiens, UniProt O95475 114-200, L167M)
T5 sequence: T1 sequence with I54M

[6] = target: T6, SIX6 (Homo sapiens, UniProt O95475 114-200, L143M)
T6 sequence: T1 sequence with L30M, I54L

[7] = target: T7, SIX6 (Homo sapiens, UniProt O95475 114-200, L143I)
T7 sequence: T1 sequence with L30I, I54L

[8] = target: T8, SIX6 (Homo sapiens, UniProt O95475 114-200, T165G)
T8 sequence: T1 sequence with T52G, I54L

[9] = target: T9, SIX6 (Homo sapiens, UniProt O95475 114-200, T139Q)
T9 sequence: T1 sequence with T26Q, I54L

[10] = target: T10, SIX6 (Homo sapiens, UniProt O95475 114-200, T165A)
T10 sequence: T1 sequence with T52A, I54L

[11] = target: T11, SIX6 (Homo sapiens, UniProt O95475 114-200, L167V)
T11 sequence: T1 sequence with I54V

[12] = target: T12, SIX6 (Homo sapiens, UniProt O95475 114-200)
T12 sequence: T1 sequence with I54L

[13] = target: T13, SIX6 (Homo sapiens, UniProt O95475 114-200, T165I)
T13 sequence: T1 sequence with T52I, I54L

Sequence | binding signal [1] | binding signal [2] | binding signal [3] | binding signal [4] | binding signal [5] | binding signal [6] | binding signal [7] | binding signal [8] | binding signal [9] | binding signal [10] | binding signal [11] | binding signal [12] | binding signal [13]
CCCTCTGC | 8.98 upbm affinity estimate (log intensity, higher = more binding, comparable within an allelic series) | 8.83 upbm affinity estimate (log intensity, higher = more binding, comparable within an allelic series) | 9.02 upbm affinity estimate (log intensity, higher = more binding, comparable within an allelic series) | 8.85 upbm affinity estimate (log intensity, higher = more binding, comparable within an allelic series) | 8.95 upbm affinity estimate (log intensity, higher = more binding, comparable within an allelic series) | 9.06 upbm affinity estimate (log intensity, higher = more binding, comparable within an allelic series) | 8.9 upbm affinity estimate (log intensity, higher = more binding, comparable within an allelic series) | 9.1 upbm affinity estimate (log intensity, higher = more binding, comparable within an allelic series) | 9.06 upbm affinity estimate (log intensity, higher = more binding, comparable within an allelic series) | 9.06 upbm affinity estimate (log intensity, higher = more binding, comparable within an allelic series) | 8.95 upbm affinity estimate (log intensity, higher = more binding, comparable within an allelic series) | 9.05 upbm affinity estimate (log intensity, higher = more binding, comparable within an allelic series) | 8.97 upbm affinity estimate (log intensity, higher = more binding, comparable within an allelic series)
CAGCCCCG | 8.86 upbm affinity estimate (log intensity, higher = more binding, comparable within an allelic series) | 8.79 upbm affinity estimate (log intensity, higher = more binding, comparable within an allelic series) | 8.86 upbm affinity estimate (log intensity, higher = more binding, comparable within an allelic series) | 8.88 upbm affinity estimate (log intensity, higher = more binding, comparable within an allelic series) | 8.84 upbm affinity estimate (log intensity, higher = more binding, comparable within an allelic series) | 8.78 upbm affinity estimate (log intensity, higher = more binding, comparable within an allelic series) | 8.82 upbm affinity estimate (log intensity, higher = more binding, comparable within an allelic series) | 8.82 upbm affinity estimate (log intensity, higher = more binding, comparable within an allelic series) | 8.98 upbm affinity estimate (log intensity, higher = more binding, comparable within an allelic series) | 8.8 upbm affinity estimate (log intensity, higher = more binding, comparable within an allelic series) | 8.86 upbm affinity estimate (log intensity, higher = more binding, comparable within an allelic series) | 8.8 upbm affinity estimate (log intensity, higher = more binding, comparable within an allelic series) | 8.81 upbm affinity estimate (log intensity, higher = more binding, comparable within an allelic series)
CCGGGGCC | 9.14 upbm affinity estimate (log intensity, higher = more binding, comparable within an allelic series) | 8.96 upbm affinity estimate (log intensity, higher = more binding, comparable within an allelic series) | 9.12 upbm affinity estimate (log intensity, higher = more binding, comparable within an allelic series) | 8.97 upbm affinity estimate (log intensity, higher = more binding, comparable within an allelic series) | 9.04 upbm affinity estimate (log intensity, higher = more binding, comparable within an allelic series) | 9.04 upbm affinity estimate (log intensity, higher = more binding, comparable within an allelic series) | 9.01 upbm affinity estimate (log intensity, higher = more binding, comparable within an allelic series) | 9.1 upbm affinity estimate (log intensity, higher = more binding, comparable within an allelic series) | 9.26 upbm affinity estimate (log intensity, higher = more binding, comparable within an allelic series) | 9.1 upbm affinity estimate (log intensity, higher = more binding, comparable within an allelic series) | 9.05 upbm affinity estimate (log intensity, higher = more binding, comparable within an allelic series) | 9.09 upbm affinity estimate (log intensity, higher = more binding, comparable within an allelic series) | 9.09 upbm affinity estimate (log intensity, higher = more binding, comparable within an allelic series)
AGGTGGGC | 8.98 upbm affinity estimate (log intensity, higher = more binding, comparable within an allelic series) | 8.85 upbm affinity estimate (log intensity, higher = more binding, comparable within an allelic series) | 8.88 upbm affinity estimate (log intensity, higher = more binding, comparable within an allelic series) | 8.89 upbm affinity estimate (log intensity, higher = more binding, comparable within an allelic series) | 8.86 upbm affinity estimate (log intensity, higher = more binding, comparable within an allelic series) | 8.93 upbm affinity estimate (log intensity, higher = more binding, comparable within an allelic series) | 8.92 upbm affinity estimate (log intensity, higher = more binding, comparable within an allelic series) | 8.98 upbm affinity estimate (log intensity, higher = more binding, comparable within an allelic series) | 9.06 upbm affinity estimate (log intensity, higher = more binding, comparable within an allelic series) | 8.91 upbm affinity estimate (log intensity, higher = more binding, comparable within an allelic series) | 8.91 upbm affinity estimate (log intensity, higher = more binding, comparable within an allelic series) | 8.91 upbm affinity estimate (log intensity, higher = more binding, comparable within an allelic series) | 8.94 upbm affinity estimate (log intensity, higher = more binding, comparable within an allelic series)
ATGTATCA | 11.4 upbm affinity estimate (log intensity, higher = more binding, comparable within an allelic series) | 10.6 upbm affinity estimate (log intensity, higher = more binding, comparable within an allelic series) | 11.5 upbm affinity estimate (log intensity, higher = more binding, comparable within an allelic series) | 10.1 upbm affinity estimate (log intensity, higher = more binding, comparable within an allelic series) | 11 upbm affinity estimate (log intensity, higher = more binding, comparable within an allelic series) | 11.2 upbm affinity estimate (log intensity, higher = more binding, comparable within an allelic series) | 10.6 upbm affinity estimate (log intensity, higher = more binding, comparable within an allelic series) | 11.5 upbm affinity estimate (log intensity, higher = more binding, comparable within an allelic series) | 11.3 upbm affinity estimate (log intensity, higher = more binding, comparable within an allelic series) | 11.4 upbm affinity estimate (log intensity, higher = more binding, comparable within an allelic series) | 11.2 upbm affinity estimate (log intensity, higher = more binding, comparable within an allelic series) | 11.2 upbm affinity estimate (log intensity, higher = more binding, comparable within an allelic series) | 11.3 upbm affinity estimate (log intensity, higher = more binding, comparable within an allelic series)
ATCGATAC | 11.2 upbm affinity estimate (log intensity, higher = more binding, comparable within an allelic series) | 10.5 upbm affinity estimate (log intensity, higher = more binding, comparable within an allelic series) | 11.2 upbm affinity estimate (log intensity, higher = more binding, comparable within an allelic series) | 9.79 upbm affinity estimate (log intensity, higher = more binding, comparable within an allelic series) | 10.6 upbm affinity estimate (log intensity, higher = more binding, comparable within an allelic series) | 10.9 upbm affinity estimate (log intensity, higher = more binding, comparable within an allelic series) | 10.3 upbm affinity estimate (log intensity, higher = more binding, comparable within an allelic series) | 11.2 upbm affinity estimate (log intensity, higher = more binding, comparable within an allelic series) | 11.3 upbm affinity estimate (log intensity, higher = more binding, comparable within an allelic series) | 11.1 upbm affinity estimate (log intensity, higher = more binding, comparable within an allelic series) | 11 upbm affinity estimate (log intensity, higher = more binding, comparable within an allelic series) | 11 upbm affinity estimate (log intensity, higher = more binding, comparable within an allelic series) | 11 upbm affinity estimate (log intensity, higher = more binding, comparable within an allelic series)
ACGTATCA | 11.3 upbm affinity estimate (log intensity, higher = more binding, comparable within an allelic series) | 10.3 upbm affinity estimate (log intensity, higher = more binding, comparable within an allelic series) | 11.3 upbm affinity estimate (log intensity, higher = more binding, comparable within an allelic series) | 9.82 upbm affinity estimate (log intensity, higher = more binding, comparable within an allelic series) | 10.7 upbm affinity estimate (log intensity, higher = more binding, comparable within an allelic series) | 11.1 upbm affinity estimate (log intensity, higher = more binding, comparable within an allelic series) | 10.4 upbm affinity estimate (log intensity, higher = more binding, comparable within an allelic series) | 11.3 upbm affinity estimate (log intensity, higher = more binding, comparable within an allelic series) | 11.3 upbm affinity estimate (log intensity, higher = more binding, comparable within an allelic series) | 11.2 upbm affinity estimate (log intensity, higher = more binding, comparable within an allelic series) | 11.1 upbm affinity estimate (log intensity, higher = more binding, comparable within an allelic series) | 11.1 upbm affinity estimate (log intensity, higher = more binding, comparable within an allelic series) | 11 upbm affinity estimate (log intensity, higher = more binding, comparable within an allelic series)
GATCGATA | 11 upbm affinity estimate (log intensity, higher = more binding, comparable within an allelic series) | 10.3 upbm affinity estimate (log intensity, higher = more binding, comparable within an allelic series) | 11 upbm affinity estimate (log intensity, higher = more binding, comparable within an allelic series) | 9.87 upbm affinity estimate (log intensity, higher = more binding, comparable within an allelic series) | 10.5 upbm affinity estimate (log intensity, higher = more binding, comparable within an allelic series) | 10.8 upbm affinity estimate (log intensity, higher = more binding, comparable within an allelic series) | 10.4 upbm affinity estimate (log intensity, higher = more binding, comparable within an allelic series) | 11 upbm affinity estimate (log intensity, higher = more binding, comparable within an allelic series) | 11.2 upbm affinity estimate (log intensity, higher = more binding, comparable within an allelic series) | 10.9 upbm affinity estimate (log intensity, higher = more binding, comparable within an allelic series) | 10.8 upbm affinity estimate (log intensity, higher = more binding, comparable within an allelic series) | 10.9 upbm affinity estimate (log intensity, higher = more binding, comparable within an allelic series) | 10.8 upbm affinity estimate (log intensity, higher = more binding, comparable within an allelic series)
ATATCATC | 11.3 upbm affinity estimate (log intensity, higher = more binding, comparable within an allelic series) | 10.5 upbm affinity estimate (log intensity, higher = more binding, comparable within an allelic series) | 11.2 upbm affinity estimate (log intensity, higher = more binding, comparable within an allelic series) | 10 upbm affinity estimate (log intensity, higher = more binding, comparable within an allelic series) | 10.8 upbm affinity estimate (log intensity, higher = more binding, comparable within an allelic series) | 11.1 upbm affinity estimate (log intensity, higher = more binding, comparable within an allelic series) | 10.5 upbm affinity estimate (log intensity, higher = more binding, comparable within an allelic series) | 11.3 upbm affinity estimate (log intensity, higher = more binding, comparable within an allelic series) | 11.3 upbm affinity estimate (log intensity, higher = more binding, comparable within an allelic series) | 11.2 upbm affinity estimate (log intensity, higher = more binding, comparable within an allelic series) | 11 upbm affinity estimate (log intensity, higher = more binding, comparable within an allelic series) | 11.1 upbm affinity estimate (log intensity, higher = more binding, comparable within an allelic series) | 11.1 upbm affinity estimate (log intensity, higher = more binding, comparable within an allelic series)
CAGGTATC | 10.9 upbm affinity estimate (log intensity, higher = more binding, comparable within an allelic series) | 10.2 upbm affinity estimate (log intensity, higher = more binding, comparable within an allelic series) | 10.9 upbm affinity estimate (log intensity, higher = more binding, comparable within an allelic series) | 9.6 upbm affinity estimate (log intensity, higher = more binding, comparable within an allelic series) | 10.5 upbm affinity estimate (log intensity, higher = more binding, comparable within an allelic series) | 10.7 upbm affinity estimate (log intensity, higher = more binding, comparable within an allelic series) | 10.2 upbm affinity estimate (log intensity, higher = more binding, comparable within an allelic series) | 11.1 upbm affinity estimate (log intensity, higher = more binding, comparable within an allelic series) | 11.1 upbm affinity estimate (log intensity, higher = more binding, comparable within an allelic series) | 11 upbm affinity estimate (log intensity, higher = more binding, comparable within an allelic series) | 10.6 upbm affinity estimate (log intensity, higher = more binding, comparable within an allelic series) | 10.9 upbm affinity estimate (log intensity, higher = more binding, comparable within an allelic series) | 10.7 upbm affinity estimate (log intensity, higher = more binding, comparable within an allelic series)
GTATCACA | 11.4 upbm affinity estimate (log intensity, higher = more binding, comparable within an allelic series) | 10.4 upbm affinity estimate (log intensity, higher = more binding, comparable within an allelic series) | 11.4 upbm affinity estimate (log intensity, higher = more binding, comparable within an allelic series) | 9.83 upbm affinity estimate (log intensity, higher = more binding, comparable within an allelic series) | 10.8 upbm affinity estimate (log intensity, higher = more binding, comparable within an allelic series) | 11.2 upbm affinity estimate (log intensity, higher = more binding, comparable within an allelic series) | 10.5 upbm affinity estimate (log intensity, higher = more binding, comparable within an allelic series) | 11.6 upbm affinity estimate (log intensity, higher = more binding, comparable within an allelic series) | 11.4 upbm affinity estimate (log intensity, higher = more binding, comparable within an allelic series) | 11.4 upbm affinity estimate (log intensity, higher = more binding, comparable within an allelic series) | 11.2 upbm affinity estimate (log intensity, higher = more binding, comparable within an allelic series) | 11.2 upbm affinity estimate (log intensity, higher = more binding, comparable within an allelic series) | 11.2 upbm affinity estimate (log intensity, higher = more binding, comparable within an allelic series)
